# Measurements reported in PubChem BioAssay (Tox21).
# “And” between values parts separate entries of the source, which are not always exact repeats. Equal values may be shown once. Records with an inconclusive call do not appear. Where a call stands in place of a potency, no number is given. More than one record can exist for a structure, and the calls need not agree. The source made the active and inactive calls. Unless noted, calls come from the whole dose curve; as a rule, active = well fitted curve in the direction sought with a large enough effect in the repeat runs; inconclusive = weak or mixed curves; inactive = no such curve, though single readings can be large; an effect the other way counts as inactive or inconclusive.
# Tests used:
# [1] = qHTS assay to identify aromatase inhibitors - cell viability counter screen (AID 743084);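 note: cells stimulated with testosterone during compound exposure; nearly all actives have a fitted effect of over 55% in size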; note: potency is the fitted concentration of half-maximal effect
# [2] = target: Aryl hydrocarbon receptor (Homo sapiens) (UniProt P35869); test: qHTS assay to identify small molecule that activate the aryl hydrocarbon receptor (AhR) signaling pathway (AID 743085); note: nearly all actives have a fitted effect of over 15% in size; note: potency is the fitted concentration of half-maximal effect;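 for activation: HG2L7.5c1 human HepG2 liver cells with stably integrated DRE-driven firefly reporter; series mostly up to about 70 µM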
# Aryl hydrocarbon receptor (Homo sapiens), sequence (P35869 whole entry, looked up): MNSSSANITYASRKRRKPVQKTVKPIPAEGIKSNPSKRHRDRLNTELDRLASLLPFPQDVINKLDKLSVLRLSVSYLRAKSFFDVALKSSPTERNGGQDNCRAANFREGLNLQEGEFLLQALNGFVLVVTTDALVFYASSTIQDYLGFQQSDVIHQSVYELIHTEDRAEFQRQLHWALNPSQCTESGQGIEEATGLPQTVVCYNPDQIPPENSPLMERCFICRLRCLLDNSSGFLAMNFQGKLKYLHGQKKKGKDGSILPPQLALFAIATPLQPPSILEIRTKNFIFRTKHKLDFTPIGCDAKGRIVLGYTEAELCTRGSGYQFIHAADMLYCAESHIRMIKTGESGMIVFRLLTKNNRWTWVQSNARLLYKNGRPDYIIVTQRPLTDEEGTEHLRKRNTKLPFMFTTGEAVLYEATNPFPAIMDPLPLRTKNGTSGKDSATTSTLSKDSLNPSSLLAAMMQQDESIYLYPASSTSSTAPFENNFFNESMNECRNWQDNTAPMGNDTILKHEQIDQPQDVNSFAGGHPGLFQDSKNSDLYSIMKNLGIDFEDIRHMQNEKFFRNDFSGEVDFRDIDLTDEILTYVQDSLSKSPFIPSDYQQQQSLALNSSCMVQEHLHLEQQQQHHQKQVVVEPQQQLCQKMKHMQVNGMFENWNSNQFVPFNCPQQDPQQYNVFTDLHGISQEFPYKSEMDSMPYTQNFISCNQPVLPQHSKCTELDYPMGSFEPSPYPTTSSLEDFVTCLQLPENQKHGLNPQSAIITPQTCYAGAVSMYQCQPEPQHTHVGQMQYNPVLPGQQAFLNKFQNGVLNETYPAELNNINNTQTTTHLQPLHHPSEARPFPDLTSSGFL
# Outline: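 Luminescence read-out: ONE-Glo reagent, 30 min at room temperature, in HG2L7.5c1 HepG2 reporter cells treated 24 h at 37C. Viability was measured beforehand by CellTiter-Fluor fluorescence after 30 min at 37C.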
# [3] = qHTS assay to identify small molecule that activate the aryl hydrocarbon receptor (AhR) signaling pathway - cell viability counter screen (AID 743086); note: nearly all actives have a fitted effect of over 45% in size; note: potency is the fitted concentration of half-maximal effect
# Outline: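 HepG2-AhR-luc (HG2L7.5c1) cells, 4000/well, treated 24 h at 37 C with compound; viability measured as CellTiter-Fluor fluorescence after 30 min in the same wells as the luciferase read.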
# [4] = qHTS assay to identify small molecule antagonists of the peroxisome proliferator-activated receptor gamma (PPARg) signaling pathway - cell viability counter screen (AID 743194); note: nearly all actives have a fitted effect of over 55% in size; note: potency is the fitted concentration of half-maximal effect
# Outline: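 Cytotoxicity counter screen in PPARg-bla HEK293H cells, same wells as reporter assay. Compounds plus 50 nM rosiglitazone (final) for 17 h at 37 C, then viability read by CellTiter-Glo luminescence.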
# [5] = qHTS assay for small molecule agonists of the antioxidant response element (ARE) signaling pathway - cell viability counter screen (AID 743203; calls by dose curve; note: nearly all actives have a fitted effect of over 55% in size; note: potency is the fitted concentration of half-maximal effect)
# Outline: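 Cells (ARE-bla HepG2, 2,000/well) receive DMSO-dissolved compounds after a 5 hrs rest. Plates incubate 16 hrs at 37C/5% CO2. CellTiter-Glo luminescence is then recorded after 30 min at room temperature.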
# [6] = qHTS assay for small molecule activators of the heat shock response signaling pathway - cell viability counter screen (AID 743209); note: nearly all actives have a fitted effect of over 50% in size; note: potency is the fitted concentration of half-maximal effect
# Outline: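 Quantitative HTS format, Tox21 10K library. HeLa cells carrying an HSE-driven beta-lactamase reporter were treated 5 h at 37 C, then assessed for viability by CellTiter-Glo luminescence.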
# [7] = target: Peroxisome proliferator-activated receptor gamma (Homo sapiens) (UniProt P37231); test: qHTS assay to identify small molecule agonists of the peroxisome proliferator-activated receptor gamma (PPARg) signaling pathway (AID 743094; active = well fitted activation curve with a large enough effect in the signal ratio in the repeat runs, not every such curve was filed as active; the % refers to the signal ratio; note: potency is the fitted concentration of half-maximal effect)
# Peroxisome proliferator-activated receptor gamma (Homo sapiens), sequence (P37231 whole entry, looked up): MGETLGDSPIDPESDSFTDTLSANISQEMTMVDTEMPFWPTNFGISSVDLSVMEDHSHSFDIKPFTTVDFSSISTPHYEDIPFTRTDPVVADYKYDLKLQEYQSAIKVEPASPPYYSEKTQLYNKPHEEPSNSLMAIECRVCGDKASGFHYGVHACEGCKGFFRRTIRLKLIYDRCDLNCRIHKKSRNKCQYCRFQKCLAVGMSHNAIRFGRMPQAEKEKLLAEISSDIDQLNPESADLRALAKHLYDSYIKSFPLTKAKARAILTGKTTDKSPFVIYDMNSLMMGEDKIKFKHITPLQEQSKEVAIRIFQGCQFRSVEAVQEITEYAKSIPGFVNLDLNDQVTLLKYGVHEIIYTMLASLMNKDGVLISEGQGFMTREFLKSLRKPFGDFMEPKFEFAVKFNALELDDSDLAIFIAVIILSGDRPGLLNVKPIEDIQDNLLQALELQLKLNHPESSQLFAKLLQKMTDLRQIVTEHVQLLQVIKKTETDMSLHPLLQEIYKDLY
# Outline: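 Stably transfected HEK293H cells (GeneBLAzer PPARg UAS-bla) were incubated with test substances for 17 h at 37C after a 5 h pre-incubation; beta-lactamase activity was then detected by FRET substrate fluorescence.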
# [8] = qHTS assay for small molecule agonists of the antioxidant response element (ARE) signaling pathway (AID 743202; active = well fitted activation curve with a large enough effect in the signal ratio in the repeat runs, not every such curve was filed as active; the % refers to the signal ratio; note: potency is the fitted concentration of half-maximal effect)
# Outline: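 ARE-bla HepG2 cells (beta-lactamase reporter under the antioxidant response element), plated 5 hours, then exposed to compounds 16 hours at 37 C. LiveBLAzer B/G FRET substrate added for 2 hours at room temperature; fluorescence intensity read.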
# [9] = qHTS assay for small molecule activators of the heat shock response signaling pathway (AID 743210; active = well fitted activation curve with a large enough effect in the signal ratio in the repeat runs, with a control signal flat, not every such curve was filed as active; the % refers to the signal ratio; note: series mostly up to about 63 µM)
# Outline: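 HSE-bla HeLa cells (beta-lactamase reporter under heat shock response elements), plated overnight, then exposed to compounds 5 h at 37 C; LiveBLAzer B/G FRET substrate added, 2.5 h at room temperature, fluorescence intensity read.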
# [10] = target: Peroxisome proliferator-activated receptor gamma (Homo sapiens) (UniProt P37231); test: qHTS assay to identify small molecule antagonists of the peroxisome proliferator-activated receptor gamma (PPARg) signaling pathway (AID 743191; calls by dose curve; note: series mostly up to about 63 µM; nearly all actives have a fitted effect of over 30% in size)
# Outline: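 GeneBLAzer PPARg UAS-bla HEK293H cells, 5 h post-plating, exposed to compounds 17 h at 37C. LiveBLAzer B/G FRET substrate added for 1 h at room temperature; beta-lactamase reporter read by fluorescence intensity.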
Compound,Potency [1],Potency [2],Potency [3],Potency [4],Potency [5],Potency [6],Potency [7],Potency [8],Potency [9],Potency [10]
CCCCCCCCCCCCc1ccccc1O,30.2 µM (active) and 54.5 µM (active),inactive,inactive,48.3 µM (active) and 17.4 µM (active),60.3 µM (active) and 43.3 µM (active),17.2 µM (active) and 24.5 µM (active),,,,
CC(=O)CC(C)=O,inactive,inactive,inactive,inactive,inactive,inactive,inactive,inactive,inactive,
CCCCCCCCCCCCCC[P+](CCCC)(CCCC)CCCC,17.1 µM (active) and 19.3 µM (active),inactive,68.2 µM (active) and 54.5 µM (active),3.45 µM (active) and 3.47 µM (active),15.3 µM (active) and 10.9 µM (active),6.88 µM (active) and 13.8 µM (active),,,,
Oc1c(Cl)cc(Cl)c(Cl)c1Cc1c(O)c(Cl)cc(Cl)c1Cl,6.09 µM (active),inactive,inactive,173 nM (active) and 977 nM (active) and 1.68 µM (active),24.3 µM (active) and 8.63 µM (active) and 8.41 µM (active),21.8 µM (active) and 21.9 µM (active) and inactive,,,,
N[C@@H]1CONC1=O,inactive,inactive,inactive,inactive,inactive,inactive,,inactive,inactive,
CCCCCCCCCCCC[N+](C)(C)C,inactive,inactive,inactive,,inactive and 48.6 µM (active) and 61.1 µM (active),,inactive,8.61 µM (active),inactive,inactive
CC(C)(C)c1cc(C(C)(C)C)c(O)c(C(C)(C)C)c1,inactive,inactive,inactive,inactive,inactive,54.9 µM (active) and 49 µM (active),,,,
CC1=C(C=O)C(C)(C)CC=C1,inactive,inactive,inactive,,inactive,inactive,inactive,,inactive,inactive
O,inactive,inactive,inactive,inactive,inactive,inactive,,inactive,,
O=C(Nc1ccccc1SSc1ccccc1NC(=O)c1ccccc1)c1ccccc1,15.4 µM (active) and 48.6 µM (active),30.8 µM (active) and 34.4 µM (active),inactive,inactive,inactive,,,,,
CCOC(=O)C(C)C(C)=O (centres undefined),inactive,inactive,inactive,inactive,inactive,inactive,,inactive,,
NC(N)=NC(=O)Cc1c(Cl)cccc1Cl,inactive,inactive,inactive,inactive,inactive,inactive,inactive,,,inactive
O=C(O)c1cc(Cl)cc(Cl)c1,inactive,inactive,inactive,inactive,inactive,inactive,inactive,inactive,inactive,
CCCCCC(=O)O[C@]1(C(C)=O)CC[C@H]2[C@@H]3CCC4=CC(=O)CC[C@]4(C)[C@H]3CC[C@@]21C,inactive,inactive,inactive,,54.1 µM (active),inactive,inactive,,,
CN(C)c1ccc(C(=C2C=CC(=[N+](C)C)C=C2)c2ccccc2)cc1,1.93 µM (active),inactive,inactive and 1.93 µM (active),61.7 nM (active) and 668 nM (active),545 nM (active) and 2.98 µM (active),,26.8 µM (active),,,
CCn1cc(C(=O)O)c(=O)c2cc(F)c(N3CCNC(C)C3)c(F)c21 (centres undefined),inactive,inactive,inactive,inactive,inactive,inactive,inactive,inactive,inactive,
CC(C)C(=O)c1c(C(C)C)nn2ccccc12,inactive,inactive,inactive,inactive,inactive,,inactive,inactive,inactive,
CC(C)(O)CCC(C)(C)O,inactive,inactive,inactive,inactive,inactive,inactive,inactive,inactive,inactive,
CC(=O)OCC1=C(C(=O)O)N2C(=O)[C@@H](NC(=O)Cc3cccs3)[C@H]2SC1,inactive,inactive,inactive,inactive,inactive,inactive,inactive,,,inactive
CN1C(=O)c2ccc([N+](=O)[O-])cc2C1=O,inactive,inactive,inactive,inactive,inactive,inactive,inactive,,inactive,inactive
C=C(C)C(=O)O,inactive,inactive,inactive,inactive,inactive,inactive,inactive,inactive,inactive,
COC(c1ccccc1)(c1ccccc1)[C@H](Oc1nc(C)cc(C)n1)C(=O)O,inactive,inactive,inactive,inactive,inactive,,inactive,inactive,inactive,inactive
Cc1cc(Cc2cc(C)cc(C(C)(C)C)c2O)c(O)c(C(C)(C)C)c1,54.8 µM (active) and 61.1 µM (active),inactive,inactive,12.4 µM (active) and 11 µM (active),17.3 µM (active) and 27.3 µM (active),11 µM (active) and 13.8 µM (active),,,,
CNCCC(Oc1ccc(C(F)(F)F)cc1)c1ccccc1 (centres undefined),inactive and 47.9 µM (active),inactive,inactive and 60.3 µM (active),48.4 µM (active),17 µM (active),,,,,
COc1ccc(Cc2cnc(N)nc2N)cc1OC,inactive,inactive,inactive,inactive,inactive,inactive,inactive,inactive,inactive,
CC(C)(C)c1ccc(O)c(C(C)(C)C)c1,48.4 µM (active) and 48.6 µM (active),inactive,inactive,48.8 µM (active) and 38.9 µM (active),61.1 µM (active),48.8 µM (active) and 43.6 µM (active),inactive,,,
CC(C)CCCCCCc1ccc(O)cc1,inactive and 31.2 µM (active),inactive,inactive,,inactive,39.6 µM (active) and 54.9 µM (active),inactive,,,
